Assay [1] deals with Protein kinase C gamma type (Homo sapiens) (UniProt P05129). The conditions noted are these: at 1 µM.
Assay [2] addresses T1, Protein kinase C iota type (Homo sapiens) (UniProt P41743).
T1 sequence (whole entry): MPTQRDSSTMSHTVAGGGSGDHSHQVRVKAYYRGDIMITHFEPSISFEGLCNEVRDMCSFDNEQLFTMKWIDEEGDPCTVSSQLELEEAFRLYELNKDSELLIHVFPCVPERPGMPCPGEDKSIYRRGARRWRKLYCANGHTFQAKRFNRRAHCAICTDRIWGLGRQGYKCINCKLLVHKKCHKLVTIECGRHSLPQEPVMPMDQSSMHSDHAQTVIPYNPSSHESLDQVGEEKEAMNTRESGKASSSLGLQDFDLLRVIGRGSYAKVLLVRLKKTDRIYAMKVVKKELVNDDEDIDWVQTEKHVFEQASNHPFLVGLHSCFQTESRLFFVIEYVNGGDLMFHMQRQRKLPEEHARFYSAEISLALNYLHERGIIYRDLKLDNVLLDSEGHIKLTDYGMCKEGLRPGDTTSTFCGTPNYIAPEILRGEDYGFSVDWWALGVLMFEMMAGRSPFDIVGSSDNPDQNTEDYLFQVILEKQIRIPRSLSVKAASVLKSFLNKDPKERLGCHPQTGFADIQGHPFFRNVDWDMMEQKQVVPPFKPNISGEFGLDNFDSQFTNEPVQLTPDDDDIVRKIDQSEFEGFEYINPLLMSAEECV
The conditions noted are these: at 0.1 µM.

Assay [3] has as its target T1, Protein kinase C iota type (Homo sapiens). The conditions noted are these: at 1 µM.
Assay [4] concerns the target Protein kinase C theta type (Homo sapiens) (UniProt Q04759). The conditions noted are these: at 0.1 µM.
For assay [5] the target is unchanged. The conditions noted are these: at 1 µM.
Assay [6] addresses Protein kinase C beta type (Homo sapiens) (UniProt P05771). The conditions noted are these: at 0.1 µM.
For assay [7] the target is unchanged. The conditions noted are these: at 1 µM.
Assay [8] addresses T2, Serine/threonine-protein kinase D1 (Homo sapiens) (UniProt Q15139).
T2 sequence (whole entry): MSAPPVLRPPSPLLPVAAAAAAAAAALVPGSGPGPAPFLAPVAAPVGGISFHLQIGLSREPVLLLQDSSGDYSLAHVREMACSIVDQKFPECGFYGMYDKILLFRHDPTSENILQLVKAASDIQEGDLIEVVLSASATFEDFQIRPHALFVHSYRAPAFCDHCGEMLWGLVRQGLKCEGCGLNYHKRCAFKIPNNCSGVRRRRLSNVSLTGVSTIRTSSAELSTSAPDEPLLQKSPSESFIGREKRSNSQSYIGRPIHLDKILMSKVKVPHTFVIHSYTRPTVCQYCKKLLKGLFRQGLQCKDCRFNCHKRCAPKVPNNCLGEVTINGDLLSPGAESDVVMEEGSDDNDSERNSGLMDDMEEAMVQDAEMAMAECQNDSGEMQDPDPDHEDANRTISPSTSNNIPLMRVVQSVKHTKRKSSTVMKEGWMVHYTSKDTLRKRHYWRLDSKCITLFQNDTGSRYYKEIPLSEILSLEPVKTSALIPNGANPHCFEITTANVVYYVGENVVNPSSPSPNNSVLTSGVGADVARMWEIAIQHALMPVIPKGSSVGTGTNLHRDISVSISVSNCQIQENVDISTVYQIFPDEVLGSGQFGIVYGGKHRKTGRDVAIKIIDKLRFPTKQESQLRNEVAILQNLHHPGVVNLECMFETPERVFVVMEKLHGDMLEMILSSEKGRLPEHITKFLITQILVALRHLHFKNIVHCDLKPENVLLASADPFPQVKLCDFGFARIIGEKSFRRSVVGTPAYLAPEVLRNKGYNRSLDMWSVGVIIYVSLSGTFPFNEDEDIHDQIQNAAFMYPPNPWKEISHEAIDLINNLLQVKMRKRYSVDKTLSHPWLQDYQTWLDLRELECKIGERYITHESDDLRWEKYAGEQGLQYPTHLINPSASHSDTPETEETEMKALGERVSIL
The conditions noted are these: at 0.1 µM.

Assay [9] deals with T2, Serine/threonine-protein kinase D1 (Homo sapiens). The conditions noted are these: at 1 µM.
Assay [10] has as its target T3, Serine/threonine-protein kinase D2 (Homo sapiens) (UniProt Q9BZL6).
T3 sequence (whole entry): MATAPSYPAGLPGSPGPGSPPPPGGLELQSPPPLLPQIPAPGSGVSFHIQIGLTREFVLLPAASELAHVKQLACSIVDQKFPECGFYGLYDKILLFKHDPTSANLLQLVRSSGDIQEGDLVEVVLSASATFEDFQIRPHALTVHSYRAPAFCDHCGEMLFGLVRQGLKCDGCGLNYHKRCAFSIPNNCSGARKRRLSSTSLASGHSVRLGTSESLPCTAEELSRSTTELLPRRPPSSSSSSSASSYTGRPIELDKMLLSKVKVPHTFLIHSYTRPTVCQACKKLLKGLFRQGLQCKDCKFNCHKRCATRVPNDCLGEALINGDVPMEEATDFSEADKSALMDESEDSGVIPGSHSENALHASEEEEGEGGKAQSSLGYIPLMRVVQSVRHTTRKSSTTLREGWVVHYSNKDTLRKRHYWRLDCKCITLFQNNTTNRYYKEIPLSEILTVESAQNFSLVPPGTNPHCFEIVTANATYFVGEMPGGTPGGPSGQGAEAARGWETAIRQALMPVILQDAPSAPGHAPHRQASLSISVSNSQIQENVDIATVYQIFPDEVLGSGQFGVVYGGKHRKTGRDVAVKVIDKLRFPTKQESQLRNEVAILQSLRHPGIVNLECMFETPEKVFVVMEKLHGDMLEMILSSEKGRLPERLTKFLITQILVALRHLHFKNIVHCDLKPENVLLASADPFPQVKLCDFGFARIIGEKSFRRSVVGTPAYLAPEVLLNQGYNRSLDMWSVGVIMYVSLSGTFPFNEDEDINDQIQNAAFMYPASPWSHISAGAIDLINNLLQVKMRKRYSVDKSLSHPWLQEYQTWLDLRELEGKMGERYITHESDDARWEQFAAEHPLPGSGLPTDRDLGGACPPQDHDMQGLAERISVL
The conditions noted are these: at 0.1 µM.

Assay [11] concerns the target T3, Serine/threonine-protein kinase D2 (Homo sapiens). The conditions noted are these: at 1 µM.
The target in assay [12] is T4, Serine/threonine-protein kinase D3 (Homo sapiens) (UniProt O94806).
T4 sequence (whole entry): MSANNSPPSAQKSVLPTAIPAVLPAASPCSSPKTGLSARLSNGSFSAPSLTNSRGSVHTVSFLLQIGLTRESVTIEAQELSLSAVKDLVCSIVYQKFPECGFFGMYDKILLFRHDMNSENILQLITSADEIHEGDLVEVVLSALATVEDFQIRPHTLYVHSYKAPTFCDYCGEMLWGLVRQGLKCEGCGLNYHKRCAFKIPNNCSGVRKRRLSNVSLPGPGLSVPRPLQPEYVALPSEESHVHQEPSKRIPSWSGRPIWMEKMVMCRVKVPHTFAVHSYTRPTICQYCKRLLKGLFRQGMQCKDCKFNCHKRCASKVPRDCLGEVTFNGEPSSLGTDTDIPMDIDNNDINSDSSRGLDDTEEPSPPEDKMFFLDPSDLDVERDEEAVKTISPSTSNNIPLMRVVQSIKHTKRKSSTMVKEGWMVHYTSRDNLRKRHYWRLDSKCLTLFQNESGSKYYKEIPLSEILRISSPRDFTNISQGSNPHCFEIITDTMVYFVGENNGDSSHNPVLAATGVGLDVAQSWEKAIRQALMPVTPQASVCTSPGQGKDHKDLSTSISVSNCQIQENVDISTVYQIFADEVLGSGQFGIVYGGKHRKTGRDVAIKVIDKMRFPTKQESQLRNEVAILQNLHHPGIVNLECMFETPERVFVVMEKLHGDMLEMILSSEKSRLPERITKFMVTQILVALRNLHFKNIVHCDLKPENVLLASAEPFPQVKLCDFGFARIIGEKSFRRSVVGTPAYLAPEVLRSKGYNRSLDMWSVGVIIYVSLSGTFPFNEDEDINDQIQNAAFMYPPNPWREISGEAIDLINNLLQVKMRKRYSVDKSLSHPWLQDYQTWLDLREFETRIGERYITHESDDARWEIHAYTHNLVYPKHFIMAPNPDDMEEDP
The conditions noted are these: at 0.1 µM.

Assay [13] deals with T4, Serine/threonine-protein kinase D3 (Homo sapiens). The conditions noted are these: at 1 µM.
Assay [14] deals with T5, cGMP-dependent protein kinase 1 (Homo sapiens) (UniProt Q13976).
T5 sequence (whole entry): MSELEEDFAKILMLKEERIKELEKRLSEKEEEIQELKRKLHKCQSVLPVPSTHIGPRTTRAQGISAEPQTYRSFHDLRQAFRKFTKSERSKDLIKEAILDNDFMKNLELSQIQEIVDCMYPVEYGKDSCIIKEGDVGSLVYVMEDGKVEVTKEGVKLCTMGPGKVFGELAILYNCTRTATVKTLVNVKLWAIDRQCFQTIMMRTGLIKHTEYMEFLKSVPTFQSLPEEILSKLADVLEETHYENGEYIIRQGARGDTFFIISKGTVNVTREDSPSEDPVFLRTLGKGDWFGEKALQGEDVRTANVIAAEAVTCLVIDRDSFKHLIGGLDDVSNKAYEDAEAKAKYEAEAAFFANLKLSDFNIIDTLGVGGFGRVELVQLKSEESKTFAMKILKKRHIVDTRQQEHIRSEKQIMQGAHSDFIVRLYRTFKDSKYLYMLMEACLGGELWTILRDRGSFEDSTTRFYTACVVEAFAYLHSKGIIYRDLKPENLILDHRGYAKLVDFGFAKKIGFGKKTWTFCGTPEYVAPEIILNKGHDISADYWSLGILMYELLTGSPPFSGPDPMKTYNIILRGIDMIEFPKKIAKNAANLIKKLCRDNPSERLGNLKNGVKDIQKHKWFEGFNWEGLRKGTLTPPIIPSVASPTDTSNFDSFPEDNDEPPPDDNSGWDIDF
The conditions noted are these: at 0.1 µM.

The target in assay [15] is T5, cGMP-dependent protein kinase 1 (Homo sapiens). The conditions noted are these: at 1 µM.
Assay [16] has as its target T6, cGMP-dependent protein kinase 2 (Homo sapiens) (UniProt Q13237).
T6 sequence (whole entry): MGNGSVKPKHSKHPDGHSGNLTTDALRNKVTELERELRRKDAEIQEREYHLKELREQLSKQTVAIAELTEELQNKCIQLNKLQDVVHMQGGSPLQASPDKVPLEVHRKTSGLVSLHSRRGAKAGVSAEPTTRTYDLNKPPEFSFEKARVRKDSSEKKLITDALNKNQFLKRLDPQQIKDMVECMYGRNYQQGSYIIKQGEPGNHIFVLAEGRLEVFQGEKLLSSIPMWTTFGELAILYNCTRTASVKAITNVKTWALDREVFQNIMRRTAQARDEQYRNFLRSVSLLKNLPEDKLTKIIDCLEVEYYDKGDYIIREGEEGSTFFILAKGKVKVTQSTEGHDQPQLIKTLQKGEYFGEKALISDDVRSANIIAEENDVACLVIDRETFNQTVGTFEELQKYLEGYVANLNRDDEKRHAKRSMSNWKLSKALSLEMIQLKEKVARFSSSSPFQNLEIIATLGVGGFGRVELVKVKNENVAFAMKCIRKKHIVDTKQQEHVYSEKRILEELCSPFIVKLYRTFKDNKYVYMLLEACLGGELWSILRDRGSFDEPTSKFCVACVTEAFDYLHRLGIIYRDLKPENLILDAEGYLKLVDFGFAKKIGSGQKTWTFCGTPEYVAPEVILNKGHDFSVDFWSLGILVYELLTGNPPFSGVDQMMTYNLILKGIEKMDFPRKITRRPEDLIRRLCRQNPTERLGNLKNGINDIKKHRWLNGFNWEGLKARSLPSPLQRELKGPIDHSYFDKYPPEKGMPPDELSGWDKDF
The conditions noted are these: at 0.1 µM.

The target in assay [17] is T6, cGMP-dependent protein kinase 2 (Homo sapiens). The conditions noted are these: at 1 µM.
For assay [18], the target named is T7, cAMP-dependent protein kinase catalytic subunit PRKX (Homo sapiens) (UniProt P51817).
T7 sequence (whole entry): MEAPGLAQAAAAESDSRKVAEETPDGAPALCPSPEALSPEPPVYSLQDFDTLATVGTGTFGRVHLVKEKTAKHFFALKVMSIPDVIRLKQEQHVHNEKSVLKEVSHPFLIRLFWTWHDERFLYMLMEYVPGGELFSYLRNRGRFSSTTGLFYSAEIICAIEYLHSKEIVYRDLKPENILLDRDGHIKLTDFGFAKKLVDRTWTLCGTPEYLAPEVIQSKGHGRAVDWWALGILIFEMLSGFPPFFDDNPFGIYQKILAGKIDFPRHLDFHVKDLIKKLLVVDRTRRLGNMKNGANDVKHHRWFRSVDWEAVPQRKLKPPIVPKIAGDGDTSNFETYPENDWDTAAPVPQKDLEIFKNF
The conditions noted are these: at 0.1 µM.

The target in assay [19] is T7, cAMP-dependent protein kinase catalytic subunit PRKX (Homo sapiens). The conditions noted are these: at 1 µM.
Assay [20] concerns the target Rho-associated protein kinase 1 (Homo sapiens) (UniProt Q13464). The conditions noted are these: at 0.1 µM.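 Further: values are mean percent inhibition of ROCK1.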

In general, inhibition refers to the drop in the measured response relative to a control, in per cent. Low values mean little suppression, high ones strong suppression.

Protein kinase C beta type (Homo sapiens), sequence (P05771 2-671 limits assumed): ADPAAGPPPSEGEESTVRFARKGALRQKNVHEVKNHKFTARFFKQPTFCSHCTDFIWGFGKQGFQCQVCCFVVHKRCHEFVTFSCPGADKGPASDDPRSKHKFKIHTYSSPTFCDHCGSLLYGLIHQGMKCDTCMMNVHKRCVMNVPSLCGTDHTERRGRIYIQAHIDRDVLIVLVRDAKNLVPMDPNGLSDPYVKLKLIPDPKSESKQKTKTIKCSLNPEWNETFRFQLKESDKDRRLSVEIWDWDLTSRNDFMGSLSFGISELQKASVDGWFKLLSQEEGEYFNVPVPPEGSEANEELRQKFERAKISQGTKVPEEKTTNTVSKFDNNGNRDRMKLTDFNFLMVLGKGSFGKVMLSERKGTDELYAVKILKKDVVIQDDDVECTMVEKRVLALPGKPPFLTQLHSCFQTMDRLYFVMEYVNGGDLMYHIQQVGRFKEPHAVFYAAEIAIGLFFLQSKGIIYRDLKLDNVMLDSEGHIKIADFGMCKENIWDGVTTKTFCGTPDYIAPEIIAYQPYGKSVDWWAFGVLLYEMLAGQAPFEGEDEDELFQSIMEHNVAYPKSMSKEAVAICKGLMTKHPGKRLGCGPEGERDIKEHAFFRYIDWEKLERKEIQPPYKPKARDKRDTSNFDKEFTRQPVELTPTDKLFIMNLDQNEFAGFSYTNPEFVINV
Protein kinase C theta type (Homo sapiens), sequence (Q04759 whole entry, looked up): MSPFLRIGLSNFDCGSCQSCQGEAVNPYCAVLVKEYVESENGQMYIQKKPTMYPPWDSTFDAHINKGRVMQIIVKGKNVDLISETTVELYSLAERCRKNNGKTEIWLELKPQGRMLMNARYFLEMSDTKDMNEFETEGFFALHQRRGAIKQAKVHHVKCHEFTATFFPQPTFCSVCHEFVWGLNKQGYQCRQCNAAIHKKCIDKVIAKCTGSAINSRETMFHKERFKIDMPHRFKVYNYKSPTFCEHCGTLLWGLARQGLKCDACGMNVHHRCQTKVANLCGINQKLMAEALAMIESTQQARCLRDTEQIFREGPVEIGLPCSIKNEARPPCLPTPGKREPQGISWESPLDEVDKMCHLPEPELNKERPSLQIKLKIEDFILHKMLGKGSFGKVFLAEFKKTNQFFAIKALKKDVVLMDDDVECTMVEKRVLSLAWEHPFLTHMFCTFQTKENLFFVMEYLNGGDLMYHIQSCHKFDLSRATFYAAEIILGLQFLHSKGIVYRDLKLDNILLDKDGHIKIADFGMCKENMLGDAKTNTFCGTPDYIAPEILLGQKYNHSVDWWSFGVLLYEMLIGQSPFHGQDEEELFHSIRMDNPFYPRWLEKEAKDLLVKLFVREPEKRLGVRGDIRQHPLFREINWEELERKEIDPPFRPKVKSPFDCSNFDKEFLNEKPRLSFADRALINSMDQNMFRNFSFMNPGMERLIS
Rho-associated protein kinase 1 (Homo sapiens), sequence (Q13464 2-1354 limits assumed): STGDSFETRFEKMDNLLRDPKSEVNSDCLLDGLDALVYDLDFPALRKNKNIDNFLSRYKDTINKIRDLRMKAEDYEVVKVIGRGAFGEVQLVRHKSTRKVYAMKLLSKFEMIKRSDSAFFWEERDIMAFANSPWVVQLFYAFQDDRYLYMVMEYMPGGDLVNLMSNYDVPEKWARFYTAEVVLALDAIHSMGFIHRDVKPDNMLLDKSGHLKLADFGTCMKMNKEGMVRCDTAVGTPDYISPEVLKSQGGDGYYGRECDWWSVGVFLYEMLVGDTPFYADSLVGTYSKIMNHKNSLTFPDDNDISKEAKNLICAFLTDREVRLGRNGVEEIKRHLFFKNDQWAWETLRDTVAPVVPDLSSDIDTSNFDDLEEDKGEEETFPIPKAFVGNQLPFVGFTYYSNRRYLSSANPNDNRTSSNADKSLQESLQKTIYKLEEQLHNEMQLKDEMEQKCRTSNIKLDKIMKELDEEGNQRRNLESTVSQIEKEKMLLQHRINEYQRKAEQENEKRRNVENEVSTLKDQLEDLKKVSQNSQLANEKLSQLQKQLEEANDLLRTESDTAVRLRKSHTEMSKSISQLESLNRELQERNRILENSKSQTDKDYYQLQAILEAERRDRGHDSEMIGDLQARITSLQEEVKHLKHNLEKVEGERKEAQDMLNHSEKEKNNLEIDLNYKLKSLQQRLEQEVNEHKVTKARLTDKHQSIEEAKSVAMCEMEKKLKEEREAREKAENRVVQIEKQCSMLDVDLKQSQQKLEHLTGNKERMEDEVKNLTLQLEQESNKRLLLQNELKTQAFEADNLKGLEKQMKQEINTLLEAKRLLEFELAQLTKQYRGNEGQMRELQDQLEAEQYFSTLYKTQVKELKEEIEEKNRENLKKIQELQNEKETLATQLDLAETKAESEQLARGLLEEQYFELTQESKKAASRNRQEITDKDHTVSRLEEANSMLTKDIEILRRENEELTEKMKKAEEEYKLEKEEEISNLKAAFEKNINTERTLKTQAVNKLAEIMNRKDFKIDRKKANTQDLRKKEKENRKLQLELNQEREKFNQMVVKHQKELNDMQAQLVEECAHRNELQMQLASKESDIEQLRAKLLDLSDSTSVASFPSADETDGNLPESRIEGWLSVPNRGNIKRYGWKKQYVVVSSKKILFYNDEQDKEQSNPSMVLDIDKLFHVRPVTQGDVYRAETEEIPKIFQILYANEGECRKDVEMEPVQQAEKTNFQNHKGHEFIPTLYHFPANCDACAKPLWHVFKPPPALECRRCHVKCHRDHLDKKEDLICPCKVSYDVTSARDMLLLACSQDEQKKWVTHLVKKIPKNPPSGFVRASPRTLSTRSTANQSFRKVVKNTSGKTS

In the case of `Fc1ccc(-c2nc3n(c2-c2ccncc2)CCS3)cc1`, the inhibition in assay [1] came to 0.85%; in assay [2] it was 2.39%; in [3], 2.4%; in assay [4], 1.87%; in assay [5], 1.91%; in assay [6], 1.53%. Moreover, the inhibition worked out at 4.27% in assay [7]; 0.84% in assay [8]; 4.16% in assay [9]; 2.09% in assay [10]; 3.85% in assay [11]; 1.34% in [12]. The inhibition in assay [13] was 3.94%; in assay [14] it was 3.66%; in assay [15], 4.28%; in [16] it was 2.32%; in [17] it was 3.35%; in [18], 1.54%. Besides, the inhibition in [19] worked out at 1.87%; in assay [20], 1.14%.
